37 compounds from the supplement of paper PMC10941209 can be followed below.

This test relates to HFF. Kind of test: cell viability relative to DMSO control; higher = less cytotoxic. Particulars: 1 µM; 72 h. As for the experimental part:
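Single-dose cytotoxicity screen of the MMV Pandemic Response Box at 1 uM on human foreskin fibroblasts (HFF), 72 h at 37 C. Viability measured by MTT (OD 550 nm) and normalised to the DMSO control (% survival).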
In the case of `CCc1cc(CCCOc2c(C)cc(-c3noc(C(F)(F)F)n3)cc2C)on1`, the cell viability came to 69.3%. In turn, `COc1ccc(CNC(=O)C(NS(=O)(=O)c2ccc3nc(C)sc3c2)C(C)C)cc1` (configuration not stated) registered a cell viability of 64.5%. For `c1ccc(-c2nnc3c4ccccc4c(N4CCNCC4)nn23)cc1` the value was 73.2%; for `C[C@H](c1cccc2ccccc12)N(C)Cc1ccccc1`, 65.7%; for `CC(C)(C)c1ccc(C(=O)NC(=O)N2CCCc3ccccc32)cc1`, 63.5%. For `Clc1ccc(Cn2c(CN3CCCC3)nc3ccccc32)cc1` the value was 67.7%; for `COc1cc(NCc2ccc3nc(N)nc(N)c3c2C)cc(OC)c1OC`, 63.7%. In the case of `CCn1cc(C(=O)O)c(=O)c2cc(F)c(N3CCNC(C)C3)c(F)c21` (configuration not stated) it was 71.2%. Compound `O=C(/C(=C/c1ccc(Cl)cc1Cl)n1ccnc1)c1ccc(Cl)cc1` yielded a cell viability of 74.8%.

In turn, `CCCNc1ccc(S(=O)(=O)Nc2cc(C)on2)cc1` returned a cell viability of 69.3%.

As to `NC(=O)c1nccn([C@@H]2O[C@H](CO)[C@@H](O)[C@H]2O)c1=O`, the cell viability turned out to be 72.5%. Take `CCc1cc(O)c(Oc2cccnc2N)cc1F`: the cell viability was determined as 65.5%.

`Cn1c2ccccc2c(=O)c2c(O)cccc21` returned a cell viability of 65.8%.

Compound `CCOc1ccc(/C=N/NC(=O)C2CC2c2ccc(C(C)(C)C)cc2)cc1OCC` (configuration not stated) returned a cell viability of 57.3%. For `COc1ccc(SC(=O)N[C@H](CCC(=O)O)C(=O)O)cc1` the value was 59.7%; for `CCN(CC)CCn1c(=N)n(CC(O)COc2ccc(Cl)cc2Cl)c2ccccc21` (configuration not stated), 60.7%. In the case of `CCOC(=O)/C=C/[C@H](C[C@@H]1CCNC1=O)NC(=O)[C@H](CC)n1cccc(NC(=O)c2cc(C)on2)c1=O`, the cell viability came to 68.3%. In the case of `O=C(O)c1ccc(-n2nc(-c3ccccc3O)nc2-c2ccccc2O)cc1` it was 76.7%; in that of `Oc1c(C(Nc2ccccn2)c2ccccc2)ccc2cccnc12` (configuration not stated), 69.9%; in that of `CCNC(=O)Nc1cc2c(-c3ccnc(C)c3)ccc(CNC(=O)OC)c2cn1`, 62.7%. For the compound `CC#C[C@]1(O)CC[C@H]2[C@@H]3CCC4=CC(=O)CCC4=C3[C@@H](c3ccc(N(C)C)cc3)C[C@@]21C`, the cell viability was 52%. For `O=C(c1nc2c(C(F)(F)F)cc(C3CC3)cn2c1Cl)N1CCN([C@H]2CC[C@H](O)CC2)C(=O)C1` the value was 61.7%; for `NC(=S)N/N=C/c1ncccc1N`, 65.3%. In turn, `CCCCCc1ccc(C(=O)NCCn2cc(CCCCCc3c[nH]c(N)n3)nn2)cc1` yielded a cell viability of 66.1%. In the case of `COc1ccc(SCC(=O)N2c3ccccc3Sc3ccccc32)cc1` it was 69.2%. With `FC(F)(F)c1cc(C(F)(F)F)c2ccc3nc(-c4nnco4)cn3c2n1`, the cell viability is 67.3%. Consider `N[C@@H]1CN(c2c(F)cc3c(=O)c(C(=O)O)cn([C@@H]4C[C@@H]4F)c3c2Cl)CC12CC2`, for which the cell viability was found to be 60.8%. In the case of `O=C(N[C@H](CCS)C(=O)N[C@H](Cc1ccccc1)C(=O)O)c1cc2ccccc2[nH]1`, the cell viability was determined as 67.6%. In the case of `CC(C)(C)OC(=O)NCc1ccc(C(=O)N[C@H]2CCOC2=O)cc1` it was 65.7%; in that of `NS(=O)(=O)c1ccc(NC(=O)NC(c2ccccc2)c2ccccc2)cc1`, 72.8%; in that of `CCCCOC(=O)Nc1cc2nc(C3CCCCC3)[nH]c2cc1N(CC)CC`, 72.1%.

In turn, `COc1ccc2sc3c(c2c1)NC(C)CNC3=O` (configuration not stated) yielded a cell viability of 82.1%. In the case of `Cc1ccc(Oc2ccccc2-c2csc(N=C3NCCCN3)n2)c(C)c1`, the cell viability came out at 68.5%.

Consider `OC1O[C@H](CSc2ccc(F)cc2)[C@@H](O)[C@H]1O` (some centres not stated), for which the cell viability is 67.7%. For `C[C@H]1COc2c(N3CCN(C)CC3)c(F)cc3c(=O)c(C(=O)O)cn1c23` the value was 66%; for `CONC(=N)c1ccc(-c2ccc(-c3ccc(C(=N)NOC)cc3)o2)cc1`, 63.9%; for `Oc1ccc(NCc2ccccc2OCc2ccccc2)cc1`, 70.1%.
